One molecule from the supplement of paper PMC11732987, “Enantioselective OTUD7B fragment discovery through chemoproteomics screening and high-throughput optimisation” (Communications Chemistry, 2025) can be followed below.

Molecules are shown by their SMILES. Unmarked numbers belong to inactive results.

What all share (assay): log2 ratio of Biotin-Ahx-Ub-VS probe labelling (fragment/DMSO); higher = less target engagement (more negative = stronger competition), active = hit call of the paper (q ≤ 0.05, log2 ratio ≤ -1)
What all share (details): compound concentration: 200 uM; treatment time: 3 h

One assay concerns the target T1, USP19 (UniProt O94966).
T1 sequence (whole entry): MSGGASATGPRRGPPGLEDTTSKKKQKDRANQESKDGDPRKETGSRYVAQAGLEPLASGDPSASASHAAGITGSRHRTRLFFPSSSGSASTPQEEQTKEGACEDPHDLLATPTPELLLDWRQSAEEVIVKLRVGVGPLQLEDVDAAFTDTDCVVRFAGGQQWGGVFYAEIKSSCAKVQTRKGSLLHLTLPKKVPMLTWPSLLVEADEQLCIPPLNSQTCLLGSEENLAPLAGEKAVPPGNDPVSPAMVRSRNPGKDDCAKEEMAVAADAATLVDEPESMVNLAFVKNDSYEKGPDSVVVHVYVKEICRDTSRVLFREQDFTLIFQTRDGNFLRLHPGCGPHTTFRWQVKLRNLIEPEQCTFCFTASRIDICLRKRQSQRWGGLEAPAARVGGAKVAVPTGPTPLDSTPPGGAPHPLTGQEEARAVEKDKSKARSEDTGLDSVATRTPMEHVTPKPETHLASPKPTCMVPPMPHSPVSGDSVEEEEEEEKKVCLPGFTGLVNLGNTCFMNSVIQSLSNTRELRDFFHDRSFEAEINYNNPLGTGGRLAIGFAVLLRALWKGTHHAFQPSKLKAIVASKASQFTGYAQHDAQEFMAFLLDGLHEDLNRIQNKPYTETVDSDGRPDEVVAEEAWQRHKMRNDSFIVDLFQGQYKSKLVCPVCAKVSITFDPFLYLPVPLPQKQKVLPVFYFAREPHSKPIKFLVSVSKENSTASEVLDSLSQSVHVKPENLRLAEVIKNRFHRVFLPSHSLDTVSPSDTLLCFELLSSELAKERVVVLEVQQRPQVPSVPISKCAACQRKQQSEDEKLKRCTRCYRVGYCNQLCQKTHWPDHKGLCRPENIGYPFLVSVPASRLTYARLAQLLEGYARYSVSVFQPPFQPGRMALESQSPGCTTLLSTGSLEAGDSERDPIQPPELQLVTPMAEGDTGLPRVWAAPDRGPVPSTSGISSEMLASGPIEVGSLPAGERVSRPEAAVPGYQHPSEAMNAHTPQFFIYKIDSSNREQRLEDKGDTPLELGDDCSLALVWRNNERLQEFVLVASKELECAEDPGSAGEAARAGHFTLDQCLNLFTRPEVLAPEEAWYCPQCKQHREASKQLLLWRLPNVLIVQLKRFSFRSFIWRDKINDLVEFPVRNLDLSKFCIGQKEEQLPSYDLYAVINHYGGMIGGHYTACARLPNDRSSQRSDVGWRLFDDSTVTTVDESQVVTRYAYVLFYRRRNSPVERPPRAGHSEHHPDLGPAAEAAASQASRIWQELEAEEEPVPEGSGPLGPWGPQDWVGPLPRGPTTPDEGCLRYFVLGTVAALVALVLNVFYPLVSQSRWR
Put shortly: (§1)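 Labelled DUBs from HEK293T lysate were NeutrAvidin-enriched, digested with LysC and trypsin, and run by diaPASEF LC-MS/MS. Before that, each 495 µg sample in Tris/CHAPS/IGEPAL buffer with protease inhibitors was treated in triplicate with fragment at 200 µM or vehicle for 3 h, then with Biotin-Ahx-Ub-VS at 0.5 µM final for 1 h. Values are average log2 ratios of fragment over vehicle by unpaired t-test, based on global-median-normalised Spectronaut label-free quantities from proteins with ≥2 unique peptides.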

A further assay deals with T2, USP22 (UniProt Q9UPT9).
T2 sequence (whole entry): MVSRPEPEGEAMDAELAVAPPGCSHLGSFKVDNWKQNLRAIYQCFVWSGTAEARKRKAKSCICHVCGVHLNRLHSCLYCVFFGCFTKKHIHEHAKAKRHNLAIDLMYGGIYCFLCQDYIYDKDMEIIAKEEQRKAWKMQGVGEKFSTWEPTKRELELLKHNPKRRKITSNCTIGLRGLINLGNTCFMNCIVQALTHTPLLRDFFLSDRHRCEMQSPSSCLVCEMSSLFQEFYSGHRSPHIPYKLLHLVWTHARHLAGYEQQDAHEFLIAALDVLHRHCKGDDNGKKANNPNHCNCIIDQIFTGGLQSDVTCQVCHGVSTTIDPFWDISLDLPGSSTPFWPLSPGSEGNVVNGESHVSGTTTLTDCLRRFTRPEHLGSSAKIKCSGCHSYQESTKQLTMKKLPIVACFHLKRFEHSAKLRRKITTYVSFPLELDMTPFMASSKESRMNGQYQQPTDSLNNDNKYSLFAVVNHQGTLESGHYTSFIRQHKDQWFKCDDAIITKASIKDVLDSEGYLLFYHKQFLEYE
In short, it runs like this: as §1

For another assay, the target named is USP24 (UniProt Q9UPU5). In short, it runs like this: as §1
Sequence of USP24 (Q9UPU5 whole entry): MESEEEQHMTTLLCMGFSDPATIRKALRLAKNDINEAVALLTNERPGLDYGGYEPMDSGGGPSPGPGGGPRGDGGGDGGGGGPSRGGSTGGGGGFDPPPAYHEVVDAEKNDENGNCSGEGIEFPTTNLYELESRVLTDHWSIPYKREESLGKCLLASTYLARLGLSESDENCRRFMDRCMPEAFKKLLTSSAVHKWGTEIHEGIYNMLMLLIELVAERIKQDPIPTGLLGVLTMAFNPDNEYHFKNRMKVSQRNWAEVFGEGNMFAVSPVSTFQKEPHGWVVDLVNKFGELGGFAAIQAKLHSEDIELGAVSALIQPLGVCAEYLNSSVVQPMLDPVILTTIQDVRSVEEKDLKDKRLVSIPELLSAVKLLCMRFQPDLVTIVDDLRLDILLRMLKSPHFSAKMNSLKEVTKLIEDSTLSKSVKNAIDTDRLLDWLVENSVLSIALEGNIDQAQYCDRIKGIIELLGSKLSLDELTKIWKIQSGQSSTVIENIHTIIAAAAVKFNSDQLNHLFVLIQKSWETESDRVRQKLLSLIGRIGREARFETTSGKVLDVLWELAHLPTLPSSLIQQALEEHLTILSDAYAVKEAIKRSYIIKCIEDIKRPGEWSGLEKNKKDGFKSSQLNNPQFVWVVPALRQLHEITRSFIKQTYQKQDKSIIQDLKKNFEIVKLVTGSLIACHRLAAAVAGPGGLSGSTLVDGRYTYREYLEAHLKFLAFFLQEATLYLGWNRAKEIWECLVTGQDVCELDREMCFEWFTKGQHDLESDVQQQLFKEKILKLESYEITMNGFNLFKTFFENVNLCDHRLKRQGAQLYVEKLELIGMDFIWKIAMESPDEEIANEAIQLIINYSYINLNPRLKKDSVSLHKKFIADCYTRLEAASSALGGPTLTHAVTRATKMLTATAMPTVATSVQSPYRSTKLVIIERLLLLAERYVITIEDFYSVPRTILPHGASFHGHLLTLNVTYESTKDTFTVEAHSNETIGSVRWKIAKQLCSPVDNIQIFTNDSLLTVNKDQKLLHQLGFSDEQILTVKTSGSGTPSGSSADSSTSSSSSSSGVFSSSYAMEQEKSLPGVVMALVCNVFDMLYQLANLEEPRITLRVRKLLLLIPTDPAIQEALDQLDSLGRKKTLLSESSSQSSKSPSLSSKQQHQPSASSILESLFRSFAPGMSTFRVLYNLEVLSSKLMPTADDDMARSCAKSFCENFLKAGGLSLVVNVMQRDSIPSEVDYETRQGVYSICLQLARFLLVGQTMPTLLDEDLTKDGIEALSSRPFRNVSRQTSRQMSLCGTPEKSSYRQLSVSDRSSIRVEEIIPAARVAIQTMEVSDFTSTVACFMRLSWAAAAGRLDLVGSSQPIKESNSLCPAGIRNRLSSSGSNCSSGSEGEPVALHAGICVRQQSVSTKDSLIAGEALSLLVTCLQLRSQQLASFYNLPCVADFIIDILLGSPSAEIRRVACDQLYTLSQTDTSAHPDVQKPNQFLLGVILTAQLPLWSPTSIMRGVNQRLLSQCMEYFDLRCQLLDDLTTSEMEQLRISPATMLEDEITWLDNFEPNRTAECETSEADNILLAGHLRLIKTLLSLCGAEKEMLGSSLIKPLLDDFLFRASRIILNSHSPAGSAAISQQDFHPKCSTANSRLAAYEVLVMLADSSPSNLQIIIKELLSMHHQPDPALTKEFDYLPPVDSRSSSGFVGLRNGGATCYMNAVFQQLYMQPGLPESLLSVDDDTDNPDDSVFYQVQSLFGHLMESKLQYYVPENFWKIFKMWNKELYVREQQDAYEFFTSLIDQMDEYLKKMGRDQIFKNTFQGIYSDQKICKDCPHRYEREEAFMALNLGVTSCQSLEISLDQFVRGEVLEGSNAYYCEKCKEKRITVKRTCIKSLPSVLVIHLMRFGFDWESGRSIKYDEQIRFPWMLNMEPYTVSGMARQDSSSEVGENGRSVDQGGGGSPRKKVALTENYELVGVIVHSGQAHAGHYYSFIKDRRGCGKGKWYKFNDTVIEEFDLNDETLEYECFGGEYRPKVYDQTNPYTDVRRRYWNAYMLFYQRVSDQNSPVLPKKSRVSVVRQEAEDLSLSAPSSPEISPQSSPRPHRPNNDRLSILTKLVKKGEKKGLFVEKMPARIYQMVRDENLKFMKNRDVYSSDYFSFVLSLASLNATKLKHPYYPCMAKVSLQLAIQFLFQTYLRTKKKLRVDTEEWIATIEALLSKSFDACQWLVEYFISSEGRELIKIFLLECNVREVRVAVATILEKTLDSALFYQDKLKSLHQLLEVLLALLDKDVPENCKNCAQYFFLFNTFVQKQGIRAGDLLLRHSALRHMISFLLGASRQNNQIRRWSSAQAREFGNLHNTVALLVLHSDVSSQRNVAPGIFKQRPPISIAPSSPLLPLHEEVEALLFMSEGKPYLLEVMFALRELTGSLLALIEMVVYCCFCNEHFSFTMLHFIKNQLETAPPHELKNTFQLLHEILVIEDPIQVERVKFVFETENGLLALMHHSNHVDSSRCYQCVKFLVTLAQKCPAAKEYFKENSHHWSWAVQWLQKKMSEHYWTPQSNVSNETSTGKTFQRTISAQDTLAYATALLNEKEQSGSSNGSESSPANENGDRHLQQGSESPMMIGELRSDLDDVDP
The target of another assay is T3, USP25 (UniProt Q9UHP3).
T3 sequence (whole entry): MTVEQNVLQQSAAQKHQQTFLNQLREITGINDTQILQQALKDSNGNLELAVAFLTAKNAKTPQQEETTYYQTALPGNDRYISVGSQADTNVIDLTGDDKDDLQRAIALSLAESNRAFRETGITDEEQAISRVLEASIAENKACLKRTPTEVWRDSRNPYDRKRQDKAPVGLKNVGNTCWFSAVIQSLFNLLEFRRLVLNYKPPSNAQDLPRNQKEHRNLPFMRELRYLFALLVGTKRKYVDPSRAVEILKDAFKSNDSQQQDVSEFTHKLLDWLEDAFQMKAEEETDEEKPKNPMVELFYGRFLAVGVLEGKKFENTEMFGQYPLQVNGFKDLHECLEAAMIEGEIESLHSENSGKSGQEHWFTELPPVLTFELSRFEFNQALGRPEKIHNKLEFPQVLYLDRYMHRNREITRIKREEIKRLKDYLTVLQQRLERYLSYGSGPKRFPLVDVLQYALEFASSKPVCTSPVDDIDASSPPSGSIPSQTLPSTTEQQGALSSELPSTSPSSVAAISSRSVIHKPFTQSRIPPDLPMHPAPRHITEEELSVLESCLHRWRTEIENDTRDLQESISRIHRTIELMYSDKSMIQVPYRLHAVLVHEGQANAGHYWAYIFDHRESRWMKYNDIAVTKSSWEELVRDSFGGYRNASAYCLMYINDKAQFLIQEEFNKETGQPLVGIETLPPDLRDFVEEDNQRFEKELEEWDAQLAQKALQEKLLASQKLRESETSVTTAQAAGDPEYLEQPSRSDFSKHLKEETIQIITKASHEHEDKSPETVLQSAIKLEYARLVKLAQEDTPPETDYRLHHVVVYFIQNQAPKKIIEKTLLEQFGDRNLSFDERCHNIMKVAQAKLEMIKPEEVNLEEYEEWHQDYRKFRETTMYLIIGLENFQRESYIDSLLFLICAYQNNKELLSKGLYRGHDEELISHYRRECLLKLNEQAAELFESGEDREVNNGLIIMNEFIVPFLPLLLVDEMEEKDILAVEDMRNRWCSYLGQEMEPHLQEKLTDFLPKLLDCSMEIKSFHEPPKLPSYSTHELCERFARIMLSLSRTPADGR
In short, it runs like this: as §1

The target of the next assay is T4, USP28 (UniProt Q96RU2).
T4 sequence (whole entry): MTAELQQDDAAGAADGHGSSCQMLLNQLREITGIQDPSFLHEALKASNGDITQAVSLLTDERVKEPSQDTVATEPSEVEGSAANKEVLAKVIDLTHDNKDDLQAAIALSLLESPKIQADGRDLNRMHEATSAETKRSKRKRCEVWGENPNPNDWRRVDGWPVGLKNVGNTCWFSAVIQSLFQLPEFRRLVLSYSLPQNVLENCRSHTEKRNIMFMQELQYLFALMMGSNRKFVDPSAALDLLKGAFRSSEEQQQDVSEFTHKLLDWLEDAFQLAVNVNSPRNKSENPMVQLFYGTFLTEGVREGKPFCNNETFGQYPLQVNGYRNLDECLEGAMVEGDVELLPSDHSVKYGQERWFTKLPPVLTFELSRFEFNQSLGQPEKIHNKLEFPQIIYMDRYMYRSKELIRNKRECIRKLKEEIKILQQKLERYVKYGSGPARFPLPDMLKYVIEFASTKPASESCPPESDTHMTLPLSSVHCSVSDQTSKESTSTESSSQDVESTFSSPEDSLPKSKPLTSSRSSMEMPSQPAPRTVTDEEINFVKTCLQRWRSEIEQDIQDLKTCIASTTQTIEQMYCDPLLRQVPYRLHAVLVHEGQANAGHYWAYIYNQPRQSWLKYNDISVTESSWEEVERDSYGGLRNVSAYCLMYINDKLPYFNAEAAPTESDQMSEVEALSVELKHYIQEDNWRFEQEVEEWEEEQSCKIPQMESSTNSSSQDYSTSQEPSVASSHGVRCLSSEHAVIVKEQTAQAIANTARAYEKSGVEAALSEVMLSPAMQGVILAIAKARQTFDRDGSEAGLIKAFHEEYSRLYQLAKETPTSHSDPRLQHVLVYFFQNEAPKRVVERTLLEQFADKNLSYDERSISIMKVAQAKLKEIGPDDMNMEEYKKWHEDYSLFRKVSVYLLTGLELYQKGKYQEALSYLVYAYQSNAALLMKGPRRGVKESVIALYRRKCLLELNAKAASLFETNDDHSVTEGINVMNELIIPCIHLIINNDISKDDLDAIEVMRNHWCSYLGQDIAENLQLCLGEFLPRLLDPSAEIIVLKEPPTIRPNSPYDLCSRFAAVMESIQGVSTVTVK
In short, it runs like this:
as §1

Turning to `Cl.O=C(CCl)N1CCn2ncc(O)c2C1`, the “log2 ratio of Biotin-Ahx-Ub-VS probe labelling” value with USP19 was -0.754; with USP22 it was -0.609; with USP24 it was -1.05 (active); with USP25, -0.877; with USP28 it was -1.17 (active).
